Hit rate of the full screen: of about 5,500 compounds, about 2,000 (36%) were called active. Not shown: some 18% with an inconclusive outcome. No stated cut-off is given here; in the data, active means normalized growth mostly below about 0.91 (no sharp cut-off); inconclusive means no clear call, values can overlap the other calls; inactive means mostly above about 0.92. This is one part of the list.
Assay: chemical genetic growth profiling, strain panel (AID 1159580);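 further: tested at 20 µM; growth read once vehicle control cultures reached saturation at 30 °C; 1 = growth at the plate median or of vehicle wells; lower values mean less growth of the strain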
Details: growth OD
[1] = S. cerevisiae deletion strains, locus YAL013W, strain DEP1, active compounds read low
[2] = S. cerevisiae deletion strains, locus YBR229C, strain ROT2, active compounds read low
[3] = S. cerevisiae deletion strains, locus YDL101C, strain DUN1, active compounds read low
[4] = S. cerevisiae deletion strains, locus YDR150W, strain NUM1, active compounds read low
[5] = S. cerevisiae deletion strains, locus YEL061C, strain CIN8, active compounds read low
[6] = S. cerevisiae deletion strains, locus YGR078C, strain PAC10, active compounds read low
[7] = S. cerevisiae deletion strains, locus YHR030C, strain SLT2, active compounds read low
[8] = S. cerevisiae deletion strains, locus YHR087W, strain rtc3, active compounds read low
[9] = S. cerevisiae deletion strains, locus YJL187C, strain SWE1, active compounds read low
[10] = S. cerevisiae deletion strains, locus YJR043C, strain POL32, active compounds read low
[11] = S. cerevisiae deletion strains, locus YJR075W, strain HOC1, active compounds read low
[12] = S. cerevisiae deletion strains, locus YLR039C, strain RIC1, active compounds read low
[13] = S. cerevisiae deletion strains, locus YLR058C, strain SHM2 (second series), active compounds read low
[14] = S. cerevisiae deletion strains, locus YLR085C, strain ARP6, active compounds read low
[15] = S. cerevisiae deletion strains, locus YLR262C, strain YPT6, active compounds read low
[16] = S. cerevisiae deletion strains, locus YML094W, strain GIM5, active compounds read low
[17] = S. cerevisiae deletion strains, locus YMR219W, strain ESC1, active compounds read low
[18] = S. cerevisiae deletion strains, locus YMR263W, strain SAP30, active compounds read low
[19] = S. cerevisiae deletion strains, locus YNL153C, strain GIM3, active compounds read low
[20] = S. cerevisiae deletion strains, locus YNL298W, strain CLA4 (second series), active compounds read low
[21] = S. cerevisiae deletion strains, locus YNL322C, strain KRE1, active compounds read low
[22] = S. cerevisiae deletion strains, locus YNR030W, strain Alg12, active compounds read low
[23] = S. cerevisiae deletion strains, locus YPL055C, strain LGE1, active compounds read low
[24] = S. cerevisiae deletion strains, locus YPL241C, strain CIN2, active compounds read low
[25] = S. cerevisiae deletion strains, locus YPR135W, strain CTF4, active compounds read low
[26] = S. cerevisiae strains, strain wild type, active compounds read low

Measured: normalized growth

CC/C(=N/Oc1ccc(C(F)(F)F)cn1)c1ccc(-c2ccccc2F)cc1
inactive: [1] 1.01 | [2] 1.01 | [3] 0.995 | [4] 0.981 | [5] 0.992 | [6] 1.01 | [7] 1.12 | [8] 1.02 | [9] 0.999 | [10] 0.987 | [11] 0.991 | [12] 1.03 | [13] 0.999 | [14] 1.04 | [15] 1.03 | [16] 1.01 | [17] 1 | [18] 0.996 | [19] 1 | [20] 1.05 | [21] 0.986 | [22] 1.02 | S. cerevisiae deletion strains, locus YOL006C, strain TOP1, active compounds read low 1.06 | [23] 0.984 | [24] 1.01 | [25] 1.05 | [26] 1.02

COC(=O)c1ccc(-c2ccccc2F)cc1
active: [7] 0.681 | S. cerevisiae deletion strains, locus YKL190W, strain CNB1, active compounds read low 0.857 | [14] 0.696 | [26] 0.901
inactive: [1] 0.984 | [2] 0.982 | [3] 0.987 | S. cerevisiae deletion strains, locus YDL134C, strain PPH21, active compounds read low 0.974 | [4] 0.971 | [5] 0.927 | [6] 0.962 | [8] 0.968 | [9] 0.961 | [10] 0.94 | [11] 0.893 | [12] 0.796 | [13] 0.99 | [15] 0.929 | [16] 0.958 | [17] 0.991 | [18] 0.971 | [19] 0.968 | [20] 0.897 | [21] 0.999 | [22] 0.957 | [23] 0.917 | [24] 0.89 | [25] 0.786

COC(=O)c1ccc(C(=O)OC)nc1
inactive: [1] 1 | [2] 0.994 | [3] 0.977 | [4] 0.976 | [5] 0.999 | [6] 0.997 | [7] 0.982 | [8] 0.995 | [10] 1 | [11] 0.993 | [12] 0.973 | [13] 1 | [14] 1.01 | [15] 0.984 | [16] 0.942 | [17] 0.998 | [18] 1.02 | S. cerevisiae deletion strains, locus YNL128W, strain TEP1, active compounds read low 0.987 | [19] 1 | [20] 1 | [21] 0.992 | [22] 0.998 | [23] 0.991 | [24] 0.949 | [25] 0.967 | [26] 0.989
